# Bioassay records as filed in PubChem BioAssay.
# Mdm2 MdmX PPI: inhibitors of human Mdm2/MdmX interaction. O15151+Q00987. SaOS-2 split-luciferase Mdm2/MdmX complementation, luminescence. inhibition, % at 8 µM. hit rate 3% among 330,000;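 active means inhibition of at least 50% at 8 µM in the primary screen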
# Gli-Sufu block: Gli-Sufu pathway antagonism; Sufu-KO-LIGHT fibroblasts, Gli luciferase reporter luminescence; inhibition, % at 5 µM; hit rate 0.74% among 340,000; AID 588413;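 active means inhibition above about 55%, limit read from the data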
# 697 NFkB inh: lowers PMA/ionomycin-induced NF-kB signal in 697 B cells | 697 B-cell NF-kB luciferase reporter, 16 h | AID 435022 | inhibition, % at 4 µM | hit rate 0.33% among 330,000; in the data active means inhibition above about 35%
# aSyn 5UTR inh: MLPCN primary screen, SNCA 5' untranslated region; AID 1813; alpha-synuclein 5'UTR reporter, inhibitor activity; inhibition, % (tested at 7.5 µM); hit rate 0.82% among 300,000; in the data active means inhibition above about 60%; inconclusive means no clear call, values can overlap the other calls;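 further: H4 neuroglioblastoma cells stably carrying SNCA 5'UTR luciferase fusion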
# CSC inhib: cancer stem cell inhibition; AID 2717; hit rate 1.1% among 300,000; cancer stem cell-like cells viability, luminescence; inhibition, % at 7.5 µM; in the data active means inhibition above about 75%; inconclusive means no clear call, values can overlap the other calls; tested in HMLE shEcad cells
# Jurkat NFkB inh: lowers PMA/ionomycin-induced NF-kB signal in Jurkat cells | AID 435003 | hit rate 0.53% among 330,000 | PMA/ionomycin-induced NF-kB luciferase reporter, luminescence | inhibition, % at 4 µM; in the data active means inhibition above about 50%
# Mdm2-MdmX conf: confirmation of human Mdm2/MdmX interaction inhibitors; AID 489028; inhibition, % at 8 µM; shares compounds with Mdm2 MdmX PPI; hit rate 55% among 10,000; Mdm2-MdmX binding, luminescent assay; in the data active means inhibition above about 40%
# FLuc counter: full-length luciferase inhibition in Mdm2/MdmX counter-screen; shares compounds with Mdm2 MdmX PPI; SaOS-2 full-length luciferase counterscreen, luminescence; inhibition, % at 8 µM; hit rate 77% among 6,200;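 active means mean inhibition at 8 µM reaching about 37%, which flags the compound as non-specific, limit read from the data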;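 further: p53-null SaOS-2 cells with luciferase driven by a doxycycline-inducible promoter; compound on cells about two nights before reading with doxycycline added after day one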
# A number is an active result; . = inactive; ? = inconclusive; / = not tested or not shown. In the library only some 4.5% were active in any assay of this set; here they are far more common.
SMILES,Mdm2 MdmX PPI,Gli-Sufu block,697 NFkB inh,aSyn 5UTR inh,CSC inhib,Jurkat NFkB inh,Mdm2-MdmX conf,FLuc counter
CC(CCc1ccccc1)NC(=O)Cn1cccc1C(=O)c1ccccc1 (centres undefined),.,.,.,.,.,.,/,/
COc1cc2[nH]c(=O)n(CCCCCC(=O)N3CC=C(c4ccccc4)CC3)c(=O)c2cc1OC,59.1,.,.,.,.,.,.,/
CC(C)C[C@H](NC(=O)c1[nH]cnc1C(=O)Nc1ccccc1)C(=O)OC(C)(C)C,57,.,.,.,.,.,.,/
Nc1cccc2c1C(=O)N(C(=O)/C=C/c1cccc(F)c1)C2=O,56,.,.,.,.,.,50,65
Cn1c(N)c(C(=O)COC(=O)c2cc(-c3ccco3)nc3ccccc23)c(=O)n(Cc2ccccc2)c1=O,.,/,.,.,.,.,/,/
CN(C)c1ccc(/C=C2\C(=N)N3C(=NC2=O)Sc2cc(S(C)(=O)=O)ccc23)cc1,89,/,.,.,.,.,.,/
Cc1ccc(NC(=O)CN2CCCC2c2cccn2C)c(Br)c1 (centres undefined),.,.,.,/,.,.,/,/
O=C1/C(=C/c2cccs2)SC(=S)N1CCCC(=O)N(CCO)c1ccccc1,53.1,.,.,.,.,.,.,/
CSCCC(NS(=O)(=O)c1ccc(C)cc1)C(=O)NCC(C)(C)N1CCOCC1 (centres undefined),.,.,.,/,/,.,/,/
CCOc1ccc(-c2nc(N)ncc2-c2ccccc2)c(O)c1,50,.,.,.,.,.,.,/
COc1ccc(/C(N)=N/OC(=O)c2ccco2)cc1,.,.,.,?,.,.,/,/
Cc1ccc(-c2cc(C(=O)N/N=C/c3ccccc3O)n[nH]2)o1,53,.,.,.,79,.,53,47
Cc1cc(C(=O)N/N=C/c2cc(Br)cc(Br)c2OC(=O)c2cccc(F)c2)n[nH]1,51,.,.,70,?,.,64,43
Oc1c(Cl)cc(Cl)cc1C=Nc1ccc2c(c1)OCCO2,.,.,.,.,.,.,/,/
S=C1NC[C@H](Cc2ccccc2)N1CC1CCN(CCCC2CCCC2)CC1,/,.,/,/,/,/,/,/
COc1ccccc1CNC(=O)c1ccc(Cl)c(NC2=NC3CS(=O)(=O)CC3S2)c1 (centres undefined),.,.,.,.,.,.,/,/
CC1=Nc2cc(C(=O)O)ccc2Sc2c(C)ccc(C)c21,.,.,.,.,.,.,/,/
O=[N+]([O-])c1cc(CN(CCO)CCO)ccc1O,.,.,.,.,.,.,/,/
O=C(Nc1ccccn1)c1csc2c1CCCC2,.,.,.,.,.,.,/,/
COc1ccc(C(=O)O/N=C(\N)c2ccc(Br)cc2)cc1,96,.,.,.,.,.,.,158
Cc1cc(Nc2cccc([N+](=O)[O-])c2)n2c(nc3ccccc32)c1C#N,98,.,.,.,83,.,91,.
COc1ccccc1CCN=C(N)NS(=O)(=O)c1ccccc1F,.,.,.,.,.,.,/,/
CC1(C)CCN2CCC(C)(C)c3c(O)ccc1c32,91.5,.,.,.,131.3,.,83.0,40.4
COC1CCN(C(=O)c2ccc(OC3CCN(CCc4ccccc4)CC3)cc2)CC1,.,.,.,.,.,.,/,/
Cc1ccc2c(c1)N(CC(=O)OCC(=O)NCc1ccccc1)C(=O)CO2,.,.,.,.,.,.,/,/
SMILES,Mdm2 MdmX PPI,Gli-Sufu block,697 NFkB inh,aSyn 5UTR inh,CSC inhib,Jurkat NFkB inh,Mdm2-MdmX conf,FLuc counter
COc1ccc(S(=O)(=O)n2ccc(-c3cnc(-c4ccccc4)s3)n2)cc1,.,.,.,.,.,.,/,/
CCC1CCCCN1CCCNC(=O)Cn1ncc2c([nH]c3ccc(C)cc32)c1=O (centres undefined),.,.,.,.,.,.,/,/
O=C(Nc1cccc(Cl)c1)C1C2CCC3C(CCC21)C3(Cl)Cl (centres undefined),69,.,.,.,.,.,.,/
CCN(CC)CCCNC(=O)c1ccc2c(Cl)c3c(nc2c1)CCCC3,84,.,.,.,.,.,49,.
COc1ccccc1CCNC(=O)CSc1nc(-c2ccco2)cc(C(F)(F)F)n1,76,.,.,.,.,.,43,83
CCCc1cc(=O)n2[nH]cc(-c3ccc(Cl)cc3)c2n1,55,.,.,71,95,.,53,.
CCOC(=O)c1c(CSc2ccc(CC)cc2)oc2ccc(O)c(CN(C)C)c12,86.0,.,.,65.6,81.5,.,44.1,62.8
O=C(Cn1nnc(-c2ccccc2)n1)N/N=C/c1cc([N+](=O)[O-])ccc1O,53.2,.,.,.,.,.,.,/
Cc1nn(Cc2ccccc2Cl)c(C)c1C(=O)NCCN1C(=O)S/C(=C\c2ccccc2)C1=O,58.4,.,.,.,.,.,.,/
CCc1ccccc1N(CC)C(=O)C1CCN(c2ncnc3c2nc2n3CCCCC2)CC1,64,.,.,.,.,.,.,/
Cn1c(/C=C/c2ccc(Cl)cc2)c([N+](=O)[O-])c(=O)n(C)c1=O,64,.,.,.,.,.,44,37
COC(=O)C1(C)Cc2cc(OC(C)=O)c(OC(C)=O)cc2N1 (centres undefined),.,/,.,.,.,.,/,/
Cc1ccc(-n2c(CNc3ccc(F)cc3)nnc2SCC(N)=O)cc1,.,.,.,.,.,.,/,/
CCCN1CCN(CCCNC(=O)c2ccc3c(Cl)c4c(nc3c2)CCCC4)CC1,70,.,.,.,.,.,.,55
CCN(Cc1ccccc1)C(=O)C1CCN(c2ncnc3c2nc2n3CCCCC2)CC1,.,.,.,.,.,.,/,/
Cc1c(C(=O)c2ccccc2C(=O)O)sc2ccccc12,.,.,.,.,.,.,/,/
N=C1S/C(=C\c2cccc3ccccc23)C(=O)N1c1ccc(F)cc1,55.7,.,.,.,97.2,.,48.6,61.9
COC(=O)c1ccc2c(c1)C(C)(C)C(/C=C/c1ccccc1O)=[N+]2C,71,65,.,118,78,.,100,52
O=C(NCCCN1CCCC1)c1ccc2c(Cl)c3c(nc2c1)CCCC3,72,.,.,.,.,.,51,45
O=C(NCc1cccnc1)C(=O)NCC1OCCCN1S(=O)(=O)c1ccccc1 (centres undefined),.,.,.,.,.,.,/,/
COc1ccc(C(C(=O)NC2CCCC2)N(C(=O)c2snc(-c3ccc(F)cc3)c2N)c2ccc(F)cc2)cc1 (centres undefined),57,.,.,.,.,.,.,/
CC(C)(c1ccccc1)c1ccc(OCC(O)CNC2CCN(Cc3ccccc3)CC2)cc1 (centres undefined),98.7,.,.,.,106.5,.,65.7,.
O=C1CCCN1c1ccc(N2CCCC2=O)cc1,.,/,.,.,/,.,/,/
C=CCNC(=S)N/N=C/c1ccc(-c2cc(Cl)ccc2Cl)o1,68,.,.,.,.,.,.,/
Cc1ccc(CNC(=O)Cc2ccc(Br)cc2)cc1,.,.,.,.,.,.,/,/
CC1CCC(NC(=O)CC(NC(N)=O)c2ccccc2Cl)CC1 (centres undefined),.,.,.,.,.,.,/,/
